# Measured values from the supplement of paper PMC11628255, “Interference of metal ions on the bioluminescent signal of firefly, Renilla, and NanoLuc luciferases in high-throughput screening assays” (Frontiers in Chemistry, 2024).
# ± gives the standard deviation of the averaged measurements.
# Assays:
# [1] = system: NanoLuc luciferase (NLuc); assay: residual bioluminescent signal relative to negative (DMSO) control; higher = less interference (more residual luciferase signal)
# Outline: (§1)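 Firefly, NanoLuc or Renilla luciferase, each purified, was combined with every metal salt at final concentrations of 0.01, 1 and 5 mM in 384-well plates containing screening or HEPES buffer. The aqueous salts and enzyme were pre-incubated for 10 min at room temperature, and luminescence was measured 10 min after substrate was added, with triplicate wells. Residual signal expresses each well's luminescence as a percentage of the mean of the vehicle-only wells on that plate.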
# [2] = system: Renilla luciferase (RLuc); assay: as above
# Outline: as §1
# [3] = metal salt concentration 0.01 mM, HEPES conditions (100 mM HEPES, 0.1% BSA, pH 7.5)
# [4] = metal salt concentration 0.01 mM, screening conditions (PBS, 0.1% BSA, pH 7.4)
# [5] = metal salt concentration 1 mM, HEPES conditions (100 mM HEPES, 0.1% BSA, pH 7.5)
# [6] = metal salt concentration 1 mM, screening conditions (PBS, 0.1% BSA, pH 7.4)
# [7] = metal salt concentration 5 mM, HEPES conditions (100 mM HEPES, 0.1% BSA, pH 7.5)
# [8] = metal salt concentration 5 mM, screening conditions (PBS, 0.1% BSA, pH 7.4)
# [9] = metal salt concentration 0.01 mM, HEPES conditions (100 mM HEPES, 0.05% BSA, 0.3 M sodium ascorbate, pH 7.5)
# [10] = metal salt concentration 0.01 mM, screening conditions (50 mM Tris-HCl, […] KH2PO4, […] NaCl, 0.25 mM EDTA, 0.1% BSA, 0.3 M sodium ascorbate, pH 7.4)
# [11] = metal salt concentration 1 mM, HEPES conditions (100 mM HEPES, 0.05% BSA, 0.3 M sodium ascorbate, pH 7.5)
# [12] = metal salt concentration 1 mM, screening conditions (50 mM Tris-HCl, […] KH2PO4, […] NaCl, 0.25 mM EDTA, 0.1% BSA, 0.3 M sodium ascorbate, pH 7.4)
# [13] = metal salt concentration 5 mM, HEPES conditions (100 mM HEPES, 0.05% BSA, 0.3 M sodium ascorbate, pH 7.5)
# [14] = metal salt concentration 5 mM, screening conditions (50 mM Tris-HCl, […] KH2PO4, […] NaCl, 0.25 mM EDTA, 0.1% BSA, 0.3 M sodium ascorbate, pH 7.4)
Structure (SMILES),"residual bioluminescent signal [1, 3] [%]","residual bioluminescent signal [1, 4] [%]","residual bioluminescent signal [1, 5] [%]","residual bioluminescent signal [1, 6] [%]","residual bioluminescent signal [1, 7] [%]","residual bioluminescent signal [1, 8] [%]","residual bioluminescent signal [2, 9] [%]","residual bioluminescent signal [2, 10] [%]","residual bioluminescent signal [2, 11] [%]","residual bioluminescent signal [2, 12] [%]","residual bioluminescent signal [2, 13] [%]","residual bioluminescent signal [2, 14] [%]"
[Cl][Fe][Cl] [iron(II) chloride],95.6 ± 6,99.7 ± 4.5,2.39 ± 1.2,10.5 ± 2.6,0.172 ± 0.13,0.779 ± 0.37,62.9 ± 8.6,85.9 ± 6.2,1.9 ± 1.7,3.45 ± 1.9,0.774 ± 0.53,0.404 ± 0.27
O.O.O.O.O.O.O.O.O.O.O=S(=O)([O-])[O-].[Na+].[Na+] [sodium sulfate],96 ± 3.7,96.8 ± 5,96.8 ± 4,96 ± 4.3,98.4 ± 1.1,95.6 ± 4.4,112 ± 4.9,111 ± 1.9,75.1 ± 66,108 ± 9.8,118 ± 11,109 ± 13
CC#N.CC#N.CC#N.CC#N.F[B-](F)(F)F.[Cu+] [tetrakis(acetonitrile)copper(I) tetrafluoroborate],–,–,–,–,–,–,98.7 ± 11,103 ± 2.8,0.774 ± 0.32,0.538 ± 0.36,1.06 ± 0.76,0.628 ± 0.43
[Cl][Fe]([Cl])[Cl] [iron(III) chloride],–,–,–,–,–,–,91.5 ± 7.9,94.1 ± 10,2.32 ± 0.56,39.9 ± 12,0.985 ± 0.12,0.807
O=C([O-])[O-].[Cs+].[Cs+] [caesium carbonate],–,–,–,–,–,–,91.5 ± 6.8,94.9 ± 6.5,100 ± 11,93 ± 4.2,87.4 ± 1.1,87.8 ± 5.2
[Cl][Pt-2]([Cl])([Cl])[Cl].[K+].[K+] [potassium tetrachloroplatinate(II)],91.45 ± 0.79,99.8 ± 2.3,8.06 ± 0.51,7.81 ± 1.1,7.52 ± 0.31,5.07 ± 0.66,93.6 ± 1.9,96.1 ± 1.4,16.3 ± 9.4,8.11 ± 2.9,3.38 ± 2.1,1.17 ± 0.82
[Cl-].[Na+] [sodium chloride],–,–,–,–,–,–,97.4 ± 13,91.3 ± 5.2,104 ± 18,88.6 ± 1.3,111 ± 5,94.4 ± 11
O=S(=O)([O-])[O-].[Mn+2] [manganese(II) sulfate],–,–,–,–,–,–,112 ± 9.2,103 ± 12,101 ± 3.7,102 ± 5.1,71.9 ± 9.5,108.6 ± 0.66
O=S(=O)([O-])[O-].[Fe+2] [iron(II) sulfate],–,–,–,–,–,–,83.1 ± 2.5,99.5 ± 4,2.25 ± 0.97,13.5 ± 2.4,0.704 ± 0.68,0.762 ± 0.34
O.O.O.O.O.O.O.O=S(=O)([O-])[O-].[Mg+2] [magnesium sulfate],–,–,–,–,–,–,85.7 ± 4.6,88.5 ± 5.2,99.3 ± 11,93.1 ± 12,97.7 ± 5.9,109 ± 27
O=C([O-])[O-].[K+].[K+] [potassium carbonate],91.3 ± 2.9,100 ± 4,92.1 ± 8.9,97.6 ± 3,95.6 ± 1.7,96.6 ± 3.6,90.4 ± 4.2,88.9 ± 2.2,93.2 ± 9.6,92.2 ± 5.6,96.4 ± 7,76.8 ± 4.4
